The list is not random: actives were taken first. Their share in the collection is about 7.5%.
FLuc counter = counter-screen for miR-21 project: firefly luciferase inhibitors or activators; P08659; purified FLuc, Km substrates, luminescence inhibition; Potency, µM (top dose mostly 57.5 µM), most hits filed as inhibitors; hit rate 6.9% among 360,000; also: nearly all actives have a fitted effect of over 55% in size
Target sequence (P08659 whole entry, looked up): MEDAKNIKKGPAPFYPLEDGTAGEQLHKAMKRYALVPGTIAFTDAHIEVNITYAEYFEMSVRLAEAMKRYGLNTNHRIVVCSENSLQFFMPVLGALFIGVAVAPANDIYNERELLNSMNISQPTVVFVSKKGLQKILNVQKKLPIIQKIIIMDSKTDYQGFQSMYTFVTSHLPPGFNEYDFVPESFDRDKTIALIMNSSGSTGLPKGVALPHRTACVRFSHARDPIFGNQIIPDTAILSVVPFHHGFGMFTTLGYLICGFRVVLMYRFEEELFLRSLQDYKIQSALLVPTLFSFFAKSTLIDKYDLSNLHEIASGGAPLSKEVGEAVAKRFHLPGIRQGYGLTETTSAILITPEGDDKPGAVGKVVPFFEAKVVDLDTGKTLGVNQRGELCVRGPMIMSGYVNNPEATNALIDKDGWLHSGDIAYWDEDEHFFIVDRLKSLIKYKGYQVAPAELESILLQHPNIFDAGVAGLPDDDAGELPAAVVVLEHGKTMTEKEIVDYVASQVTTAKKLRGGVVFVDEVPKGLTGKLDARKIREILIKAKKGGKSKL
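Purified P. pyralis luciferase (10nM final) with 10uM D-luciferin and 10uM ATP (Km levels) in 50mM Tris acetate pH 7.5, 10mM Mg acetate, 0.01% Tween-20, 0.05% BSA; qHTS 6-point titration, ~60 µM downward; luminescence read.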
ELG1 genotoxic = genotoxicity induction in ELG1-luciferase HEK293T cells; HEK293T ELG1-luciferase reporter, luminescence, 16 h; Potency, µM (highest dose often 46 µM), actives largely listed as activators; hit rate 1.3% among 330,000; AID 504466; also: nearly all actives have a fitted effect of over 60% in size
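After overnight (16 hr) compound treatment at 37 °C, ELG1-luciferase HEK293T cells were lysed with ONE-Glo; luminescence quantified 30 min later at room temperature.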
Rab9 prom act = Rab9 promoter activation; hit rate 2.8% among 320,000; Potency, µM (titrated, usually from 9.22 µM), usual class: activators; Huh7 Rab9 promoter-luciferase reporter, luminescence, 24 h; also: nearly all actives have a fitted effect of over 60% in size
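Cells were plated at 1500 per well in reduced-serum medium with 10% FBS and left 2 h. Compound in DMSO was then added for 24 h at 37 °C. Reporter signal was read by luminescence after 10 min with luciferase detection reagent.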
Luc counter = counter-screen: inhibitors of Kinase-Glo firefly luciferase; Kinase-Glo luciferase, ATP luminescence, 8 min; Potency, µM (series often up to 38.3 µM), usual class: inhibitors; hit rate 0.28% among 200,000; also: nearly all actives have a fitted effect of over 60% in size
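Recombinant Kinase-Glo luciferase, 10 uM ATP (linear range), luciferin; imidazole pH 7.2 / KCl / MgCl2 / Tween / BSA buffer; 8 min RT; luminescence.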
NPC1 promoter act = NPC1 promoter activation. AID 485313. Potency, µM (titrated, usually from 9.22 µM), most hits filed as activators. Huh7 NPC1 promoter luciferase reporter, 24 h. hit rate 2.4% among 320,000; also: nearly all actives have a fitted effect of over 60% in size
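Readout is luciferase luminescence, reflecting NPC1 promoter activation in stably transfected Huh7 cells after 24 h compound exposure at 37 °C in reduced-serum medium with 10% FBS.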
SMN2 splice enh = increases expression of the SMN2 splice variant | HEK293 SMN2-luciferase splicing reporter, luminescence, 30-36 h | hit rate 2.8% among 210,000 | Potency, µM (top dose mostly 46.1 µM), actives largely listed as activators | AID 1458; also: nearly all actives have a fitted effect of over 55% in size
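HEK293 cells carry an SMN2 minigene-luciferase reporter in which exon 7 inclusion puts luciferase in frame. Cells were seeded at 2000 cells/well, attached for 10-12 hours, then exposed to compounds for 30-36 hours at 37C before ONE-Glo luminescence.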
Hits are given with their value; - = inactive; ? = inconclusive; . = no result given; [ ] = dose if it differs, or a comment. Calls follow the shape of the dose curve; as a rule, active = well fitted curve in the direction sought with a large enough effect; inconclusive = small, poorly fitted or top-dose-only effect, or another doubt; inactive = no such curve, though single readings can be large; an effect the other way counts as inactive or inconclusive.

SMILES | FLuc counter | ELG1 genotoxic | Rab9 prom act | Luc counter | NPC1 promoter act | SMN2 splice enh
COc1cc(-c2nc3ccc(C)cn3c2Nc2ccc3c(c2)OCCO3)ccc1O | 21.3µM | - | - | - | - | ?
COCC(C)NC(=O)c1noc2c1CCc1cc(OC)ccc1-2 (stereo not given) | 13.5µM | ? | 2.51µM | - | 3.16µM | 10µM
CCc1ccccc1NC(=O)Nc1c[nH]c(=O)[nH]c1=O | - | . | . | . | . | .
CCCCC(=O)OCC(=O)c1[nH]c(C)c(C(=O)OCC)c1C | 1.9µM | - | - | - | - | -
O=C(Oc1ccc(Cl)cc1)N1CCCCC1 | 23.9µM | 16.4µM | - | - | - | -
Cc1cc(C(=O)NCCc2ccccc2)ccc1[N+](=O)[O-] | 13µM | ? | 4µM | - | 2.2µM | 11µM
COc1cccc(C(=O)/C=C/c2ccc(OCC#N)c(OC)c2)c1 | ? | - | - | - | - | -[1.84 µM]
CSCC[C@H](NC(=O)Cc1c(C)c2c(cc(C)c3c(C)coc32)oc1=O)C(=O)O | 19µM | - | - | . | - | .
CN(C)CCN(Cc1ccco1)C(=O)c1cc2c(s1)-c1ccccc1OC2 | - | . | . | . | . | -
O=C(CSc1ccc2nc(-c3ccccc3)cn2n1)Nc1cccc(F)c1 | 7.6µM | . | . | . | . | .
CCc1ccc(NC(=O)Cn2ncc3c(C)n(Cc4cccc(Cl)c4)c(C)c3c2=O)cc1 | - | . | . | . | . | -
COCCCNC(=O)Cn1c(=O)n(-c2ccc(C)cc2)c(=O)c2c1c1cc(C)ccc1n2C | - | . | . | . | . | .
Cc1ccc(C)c(OCc2cc(C(=O)N3C[C@@H](C)O[C@@H](C)C3)no2)c1 | 6.01µM | ? | 1.58µM | . | 2.24µM | .
c1ccc(-c2nc(-c3ccccc3)c(NC3CCCCC3)o2)cc1 | . | . | . | - | . | -
CCOc1ccccc1NC(=O)Nc1cccc(NC(C)=O)c1 | - | - | - | . | - | .
Cc1ccn2cc(-c3cccc(S(=O)(=O)N4CC(C)OC(C)C4)c3)nc2c1 (stereo not given) | ? | - | - | . | - | .
COc1ccc(NC(=O)c2ccc3c(=O)n4c(nc3c2)CCCCC4)cc1 | 27µM | - | - | . | - | .
O=C(Nc1ccccc1)Nc1ccccn1 | 12µM | ? | ? | - | ? | 14µM
Nc1ccc(-n2ccnc2)cc1 | - | - | - | - | - | -
c1cc2c3c(cccc3c1)NC(c1ccc3c(c1)OCO3)N2 | 26.9µM | - | - | . | ? | .
CS(=O)(=O)c1ccc(CNC(=O)[C@@H]2C[C@H]2[C@@H](NP(=O)(c2ccccc2)c2ccccc2)c2ccccc2)cc1 | . | . | . | - | . | -
O=C(NCCc1ccc(Cl)cc1)c1ccc(CSCc2cccc(Cl)c2)o1 | - | . | . | . | . | .
CCN(CC)S(=O)(=O)c1ccc(NC(=O)c2nn(C)c3c2CSc2ccccc2-3)cc1 | - | . | . | . | . | .
Cc1ccccc1NC(=O)/C=C/c1cccs1 | ? | ? | 4.5µM | - | ? | 13µM
COc1cc(OC)c(NC(=O)CSc2cc(=O)n(C)c3ccc(Cl)cc23)cc1Cl | - | . | . | . | . | -
SMILES | FLuc counter | ELG1 genotoxic | Rab9 prom act | Luc counter | NPC1 promoter act | SMN2 splice enh
O=C1CC(c2c(Cl)cccc2Cl)c2c(ccc3ccccc23)N1 (stereo not given) | - | . | . | . | . | -
CC(O)c1nc2ccccc2n1Cc1nnc(-c2ccc(Cl)cc2)o1 (stereo not given) | 17µM | - | - | - | - | -
Cc1nc2ccc(S(=O)(=O)Nc3ccc(-c4nc5cccnc5s4)cc3)cc2s1 | ? | - | - | - | - | ?
CCS(=O)(=O)Nc1cccc(-c2nc3cccnc3s2)c1 | 19µM | - | ? | . | ? | .
Cc1nc(Cl)sc1C(=O)Nc1ccc(C(C)(C)C)cc1 | 11µM | ? | - | . | - | .
Cc1ccc(C)c(NC(=O)Cn2cc(S(=O)(=O)c3ccc(F)cc3)c(=O)c3cc(F)ccc32)c1 | - | . | . | . | . | -
CC(C)(C)c1ccc(NC(=O)Nc2ccc(OCC(=O)N3CCOCC3)cc2)cc1 | 0.477µM | ? | 2.24µM | - | 3.16µM | 15.8µM
CCOc1ccc(CCNC(=O)c2cc3c(-c4ccccc4F)nn(C)c3s2)cc1OCC | - | . | . | . | . | -
O=C1NC(=Nc2ccccc2)S/C1=C/c1cccs1 | 11µM | ? | ? | - | ? | ?
Cc1noc(/C=C/c2ccccc2F)c1S(=O)(=O)N1CCC(C(=O)Nc2ccc(C#N)cc2)CC1 | - | . | . | . | . | .
Cc1ccc(S(=O)(=O)c2nc(-c3cccc(C)c3)oc2N2CCCCC2)cc1 | - | . | . | . | . | -
COCCNC(=O)c1cccc(OC2CCN(Cc3ccc(OC(F)F)cc3)CC2)c1 | - | - | - | . | - | .
NC(=O)C1CCN(c2nc(-c3ccc4ccccc4c3)cs2)CC1 | 12µM | - | ? | . | 2µM | .
CCOC(=O)c1sc(NC(=O)C2CC2)cc1C | ? | - | - | - | - | -
O=C(Nc1ccc(S(=O)(=O)N2CCCCCC2)cc1)c1ccco1 | ? | ? | ? | - | - | ?
CC(C)Cc1nnc(NC(=O)c2cc3c(s2)CCC3)s1 | ? | - | 3.16µM | . | 3.55µM | .
CC(C)c1ccc(Nc2cc(C(=O)NCCc3ccccc3)c3ccccc3n2)cc1 | ? | . | . | . | . | -
Cc1ccc(Nc2nc(-c3sc(NC(=O)c4ccco4)nc3C)cs2)cc1 | 16.9µM | - | - | - | - | -
CCn1c(=O)n(-c2ccc(F)c(Cl)c2)c(=O)c2sc3ccccc3c21 | - | . | . | . | . | -
COCCNC(=O)Cc1c(C)c2c(cc(C)c3c(C(C)(C)C)coc32)oc1=O | 2.69µM | - | - | . | - | .
O=C(N/N=C/C1CC2C=CC1C2)c1ccccc1O (stereo not given) | 21.3µM | - | - | . | - | .
O=[N+]([O-])c1ccc(-c2cn(-c3ccccc3F)c(=S)[nH]2)cc1 | - | - | 1.41µM | - | ? | -
CCOC(=O)CSc1nc2cc3c(cc2cc1C#N)OCCO3 | ? | 6.51µM | ? | - | 2µM | 5.62µM
CC(C)(C)OC(=O)N1CCC(c2c(C(=O)N3CCN(C(=O)c4ccco4)CC3)cnn2-c2cccc(F)c2)CC1 | - | . | . | . | . | .
Cc1cccc(-n2cc(CN3CCN(Cc4nccn4C)CC3)c(-c3cccc(F)c3)n2)c1 | 27µM | - | - | . | - | .
SMILES | FLuc counter | ELG1 genotoxic | Rab9 prom act | Luc counter | NPC1 promoter act | SMN2 splice enh
CCOC(=O)c1oc2ccc(CNCCO)c(Cl)c2c1C | 17µM | ? | - | - | - | -
CCOc1ccc(-c2cc(C(=O)NCC3CCCO3)c3ccccc3n2)cc1 (stereo not given) | 5.4µM | - | - | - | - | ?
CS(=O)(=O)n1nc(OC(=O)c2cc(Br)ccc2Cl)cc1N | ? | - | - | - | - | -
COc1ccc2sc(NC(C)=O)nc2c1 | 17µM | 9.2µM | ? | - | 2.5µM | 18µM
CC(=O)c1cccc(NC(=S)NC(=O)c2ccccc2)c1 | 7.6µM | ? | 2.2µM | - | ? | ?
CCN(CC)C(=O)CSc1nnc(-c2ccccc2)o1 | ? | 16µM | 3.5µM | - | ? | -
CSc1ccc(C2Nc3cccc4cccc(c34)N2)cc1 | 21.3µM | - | - | . | ? | .
CCN(CCN1CCCC1)C(=O)c1cc(COc2ccccc2SC)on1 | - | - | - | . | - | .
O=C(CC1SC(=O)NC1=O)Oc1ccc(/C=N/NC(=O)c2ccccc2O)cc1 (stereo not given) | 16.9µM | - | - | . | - | .

From PubChem
